# TDP1 cell noCPT: qHTS for Inhibitors of human tyrosyl-DNA phosphodiesterase 1 (TDP1): qHTS in cells in absence of CPT | DT40 Tdp1-/- hTDP1 cells, no CPT, ATP luminescence, 48 h | Potency, µM (top dose mostly 46.2 µM), for the others: at the highest dose activity change, negative = growth inhibition, hits mostly inhibitors | 420,000 compounds, 15% hits | AID 686978, 2013; further: potency means the concentration at half of the fitted maximal effect; nearly all actives have a fitted effect of over 55% in size
#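 Stably hTDP1-transfected Tdp1-null chicken DT40 cells were treated with library compounds minus camptothecin and grown for at least 48 hr at 37 °C, after which cellular ATP was quantified by luminescence.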
# HT1080 IDH1KD tx: toxicity to HT-1080 IDH1 knockdown cells (counter line); HT-1080 IDH1 knockdown viability, ATP luminescence, 48 h; Potency, µM (top dose mostly 46.1 µM), for inactives: at the top dose activity, negative = toxicity, actives largely listed as cytotoxic; 360,000 compounds, 2% hits; AID 686971;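 further: potency means the concentration at half of the fitted maximal effect; 0% = DMSO wells and -100% = cell-free medium wells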
#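 % activity derives from luminescence (CellTiter-Glo), normalised to DMSO and no-cell wells. HT-1080-IDH1KD cells, 750/well, had 48 h compound exposure at 37 °C.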
# ELG1 DNA repair: inhibitors of ELG1-dependent DNA repair in HEK293T cells; AID 504467; Potency, µM (doses to about 46.1 µM), for inactives: at the highest dose activity change, negative = inhibition, hits mostly inhibitors; 330,000 compounds, 2.3% hits; HEK293T ELG1-luciferase reporter, luminescence, 16 h; DNA damage induced by 5-fluorouridine; further: potency means the concentration at half of the fitted maximal effect; nearly all actives have a fitted effect of over 55% in size
#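 HEK293T cells expressing luciferase-tagged ELG1 (2,000/well) received 5-Fluorouridine plus compound or DMSO for 16 hr at 37 °C. Luciferase was read by ONE-Glo luminescence after 30 min at room temperature.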
# HT1080NT lethal: kills 2HG-producing HT-1080-NT fibrosarcoma cells; HT-1080-NT fibrosarcoma viability, CellTiter-Glo ATP luminescence, 48 h; Potency, µM (doses to about 46.1 µM), without a hit: at the highest dose activity, negative = less viability, most hits filed as cytotoxic; 360,000 compounds, 1.6% hits; AID 686970;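 further: NT is the 2HG producing partner of a matched IDH1 knockdown line; potency means the concentration at half of the fitted maximal effect; 0% = DMSO-treated cells and -100% = media-only wells without cells; nearly all actives have a fitted effect of over 55% in size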
#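 Luminescent CellTiter-Glo readout after 48 hours of compound exposure at 37 degrees C defined viability of HT-1080-NT cells. Activity was normalized to DMSO wells and cell-free media wells; concentration-response curves were fitted and assigned curve classes.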
# IL-1B inflam inh: inflammasome signaling inhibition, IL-1 beta readout. AID 743279. 360,000 compounds, 4.7% hits. activity change, % at 57.5 µM. THP-1 LPS/ATP IL-1B secretion, AlphaLISA, 16 h; stronger effect = lower value; in the data active means activity change below about -50%; inconclusive means mostly about -30% to -49%
#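 Secreted IL-1B measured by AlphaLISA bead assay after 16 h compound exposure of THP-1 cells; compounds (final up to 57.5 uM) added 1 h before LPS (250 ng/mL) and ATP (1.25 mM) stimulation; lower signal means less secretion.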
# DT40 TDP1 CPT: DT40-hTDP1 cell growth loss with CPT; 420,000 compounds, 12% hits; AID 686979; Potency, µM (series often up to 46.2 µM), without a hit: at the top dose activity change, negative = growth inhibition, most hits filed as inhibitors; chicken DT40 Tdp1-/-;hTDP1 cells + 20 nM CPT, ATP luminescence, 48 h; further: potency means the concentration at half of the fitted maximal effect; nearly all actives have a fitted effect of over 55% in size
#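 Chicken DT40 Tdp1-/- cells complemented with human TDP1, 400 cells/well, exposed to compounds plus 20 nM camptothecin for at least 48 h at 37 C; viability read as ATP content by CellTiter-Glo luminescence.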
# An asterisk follows results filed as active; ? = inconclusive; nt = not tested or not shown; [ ] = dose if it differs, or a comment. This is a sample that favours compounds with a hit; in the whole collection about 19% have one here. Unless noted, the call rests on the fitted dose curve; in most records, active means well fitted curve in the direction sought with a large enough effect; inconclusive means small, poorly fitted or top-dose-only effect, or another doubt; inactive means no such curve, though single readings can be large; an effect the other way counts as inactive or inconclusive. Unless noted, on the % scale 0 is the no-effect control and ±100 the full control effect.
SMILES,TDP1 cell noCPT,HT1080 IDH1KD tx,ELG1 DNA repair,HT1080NT lethal,IL-1B inflam inh,DT40 TDP1 CPT
CC1=CC(C)(C)NC(=S)N1CCO,-32%,16%,nt,7%,-5,-10%
Cc1cc(C)nc(N2CCN(c3ncnc4c3cnn4Cc3ccc(Cl)cc3Cl)CC2)n1,3.7µM*,1%,-16%,0%,3,?
NC[C@H]1O[C@H](O[C@H]2[C@H](O[C@@H]3O[C@H](CO)[C@@H](O)[C@H]3O)C(O)[C@H](N)C[C@@H]2N)[C@H](N)[C@@H](O)[C@@H]1O (stereo not given in full),-9%[21.1 µM],nt,nt,nt,nt,-15%[21.1 µM]
CCN(C(=O)CSc1nc2scc(-c3ccccc3)c2c(=O)n1N)C1CCS(=O)(=O)C1 (stereo not given),?,9%,nt,5%,0,?
CS(=O)(=O)NNC(=O)C1Cc2c(ccc3ccccc23)O1 (stereo not given),-5%,0%,13%,0%,38,-12%
CCc1cc(C(=O)N2CCCC(CCC(=O)N3CCN(c4ccccn4)CC3)C2)no1 (stereo not given),?,-14%,?,-13%,0,-4%
COC(=O)c1cnc(N2CCN(c3ccccc3F)CC2)c2ccccc12,16µM*,nt,nt,nt,nt,?
O=S(=O)(c1ccc(NC(=S)N2CCN(c3ccccc3F)CC2)cc1)N1CCOCC1,18µM*,-24%,23µM*,-1%,?,?
COc1ccc(C2NS(=O)(=O)N=C2N)cc1 (stereo not given),23µM*,1%,5%,-1%,0,?
CC1=C(C(=O)N(C)C)CC(CC(=O)NCCCN(C)C)C(=O)N1CCCN1CCCC1=O (stereo not given),23%,17%,nt,21%,-7,8%
COc1ccccc1CNc1nc(C)c(C(C)=O)s1,16µM*,-6%,0%,-3%,-1,21µM*
O=C(CSc1n[nH]c(-c2ccccc2)n1)Nc1ncccn1,-10%,15%,7%,9%,-7,11%
O=C1c2cc([N+](=O)[O-])ccc2-c2cc(Br)c(N=C(NO)C(F)(F)F)cc21,?,-19%,nt,-17%,-101*,-7%
Cc1[nH]n2c(=O)c3c(nc2c1-c1ccc(Cl)cc1)CCC3,21µM*,-12%,6%,-11%,5,12µM*
CCc1cccc(C)c1Nc1c(-c2cccs2)nc2ncccn12,16µM*,nt,nt,nt,nt,?
COCCn1c(C)cc(O)c(C(c2ccccc2)N2CCC(C)CC2)c1=O (stereo not given),-4%,nt,nt,nt,nt,-7%
CNc1oc(C)nc1S(=O)(=O)c1ccc(C)cc1,-16%,5%,1%,-1%,10,-1%
C(=N\Nc1nc2ccccc2[nH]1)/c1ccccc1,?,6%,?,-1%,-95*,?
COc1cc2c(c(OC)c1OC)C(=O)CO2,4%,0%,nt,-1%,23,-1%
COc1ccc(NC(=O)NCCCN2CCN(c3ccccc3F)CC2)cc1,12%,-17%,1%,-12%,-8,-1%
CCOC(=O)/C(C#N)=C/c1cc(C)n(-c2ccccc2)c1C,21µM*,12%,?,4%,-12,16µM*
CCOC(=O)c1cc(-c2ccccc2)n(CCCC(=O)Nc2ccc(C(C)C)cc2)c1C,21µM*,nt,nt,nt,nt,?
CC[N+](CC)(CC)CCOc1ccc(/C=C/c2ccccc2)cc1,2.6µM*,16µM*,-19%,?,27,4.6µM*
NC(N)=N/N=C/c1ccc(OCc2ccccc2Cl)cc1,13µM*,16µM*,0%,13µM*,-103*,15µM*
O=C(O)c1ccccc1OP(=O)(O)O,-14%,nt,nt,nt,nt,4%
SMILES,TDP1 cell noCPT,HT1080 IDH1KD tx,ELG1 DNA repair,HT1080NT lethal,IL-1B inflam inh,DT40 TDP1 CPT
CSc1ncccc1C(=O)N1CCCC(C(=O)c2ccc3ccccc3c2)C1 (stereo not given),21µM*,15%,?,10%,-56*,?
O=C(CCC1CCCN(C(=O)COc2ccccc2)C1)N1CCN(c2ccccn2)CC1 (stereo not given),-23%,-3%,21µM*,-9%,-15,?
Cc1ccc2nc(NC(=O)c3cccc(-c4cc5ccccc5oc4=O)c3)sc2c1,23µM*,?,?,?,31,15µM*
O=C(O)c1cc(O)c2c(c1)[C@@H]([C@H]1c3cc(C(=O)O)cc(O)c3C(=O)c3c(O[C@@H]4O[C@H](CO)[C@@H](O)[C@H](O)[C@H]4O)cccc31)c1cccc(OC3O[C@H](CO)[C@@H](O)[C@H](O)[C@H]3O)c1C2=O (stereo not given in full),?,-21%,-9%,-23%,-3,?
Cc1noc(C)c1C(=O)OC(C)C(=O)c1c[nH]c2ccccc12 (stereo not given),?,7%,nt,2%,5,?
CC(=Nc1ccccc1)C1=C(O)C(Cc2ccc(O)cc2)NC1=O (stereo not given),0.0082µM*,?,nt,0.58µM*,31,0.018µM*
CO[C@H]1[C@H](NC(=O)c2ccsc2)c2ccccc2C12CCN(Cc1cc(Cl)ccc1O)CC2,-7%,nt,nt,nt,nt,-5%[9.04 µM]
COc1cccc(OCCn2c(-c3ccc(Cl)cc3)nc3ccccc3c2=O)c1,-2%,nt,nt,nt,nt,-9%

# High-throughput results as filed in PubChem.
